Reference: article PMC5540273 (PLoS ONE, 2017)

How the values were obtained:
Conditions in all cases: concentration: 1 μM,replicates: in singlicate; n = 1
RIOK1 = test system: RIOK1
RIOK2 = test system: RIOK2
RIOK3 = test system: RIOK3
RIPK1 = test system: RIPK1
RIPK2 = test system: RIPK2
RIPK4 = test system: RIPK4
RIPK5 = test system: RIPK5
ROCK1 = test system: ROCK1
ROCK2 = test system: ROCK2
ROS1 = test system: ROS1
[1] = test system: RPS6KA4(Kin.Dom.1-N-terminal)
[2] = test system: RPS6KA4(Kin.Dom.2-C-terminal)
[3] = test system: RPS6KA5(Kin.Dom.1-N-terminal)
[4] = test system: RPS6KA5(Kin.Dom.2-C-terminal)
[5] = test system: T1, RSK1(Kin.Dom.1-N-terminal)
T1 construct: gene RPS6KA1

[6] = test system: T2, RSK1(Kin.Dom.2-C-terminal)
T2 construct: gene RPS6KA1

[7] = test system: T3, RSK2(Kin.Dom.1-N-terminal)
T3 construct: gene RPS6KA3

[8] = test system: T4, RSK2(Kin.Dom.2-C-terminal)
T4 construct: gene RPS6KA3

[9] = test system: T5, RSK3(Kin.Dom.1-N-terminal)
T5 construct: gene RPS6KA2

[10] = test system: T6, RSK3(Kin.Dom.2-C-terminal)
T6 construct: gene RPS6KA2
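Also: KINOMEscan kinase panel screen.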

O=C(Nc1n[nH]c2cc(-c3ccco3)ccc12)C1CC1 [SB-737447]
%Inh (RIOK1): 81% | %Inh (RIOK2): 10% | %Inh (RIOK3): 79% | %Inh (RIPK1): 13% | %Inh (RIPK2): 0% | %Inh (RIPK4): 36% | %Inh (RIPK5): 3% | %Inh (ROCK1): 0% | %Inh (ROCK2): 0% | %Inh (ROS1): 2% | %Inh [1]: 0% | %Inh [2]: 18% | %Inh [3]: 0% | %Inh [4]: 23% | %Inh [5]: 16% | %Inh [6]: 0% | %Inh [7]: 22% | %Inh [8]: 0% | %Inh [9]: 18% | %Inh [10]: 0%

O=C(Nc1ccc(Oc2ccc3nc(NC(=O)C4CC4)cn3n2)c(F)c1)c1cccn(-c2ccccc2)c1=O
%Inh (RIOK1): 13% | %Inh (RIOK2): 0% | %Inh (RIOK3): 31% | %Inh (RIPK1): 80% | %Inh (RIPK2): 4% | %Inh (RIPK4): 0% | %Inh (RIPK5): 0% | %Inh (ROCK1): 0% | %Inh (ROCK2): 0% | %Inh (ROS1): 0% | %Inh [1]: 50% | %Inh [2]: 0% | %Inh [3]: 0% | %Inh [4]: 9% | %Inh [5]: 0% | %Inh [6]: 0% | %Inh [7]: 0% | %Inh [8]: 28% | %Inh [9]: 0% | %Inh [10]: 0%

O=C(Nc1cccc(Oc2ccc3nccn3n2)c1)Nc1cccc(C(F)(F)F)c1
%Inh (RIOK1): 0% | %Inh (RIOK2): 0% | %Inh (RIOK3): 0% | %Inh (RIPK1): 5% | %Inh (RIPK2): 12% | %Inh (RIPK4): 0% | %Inh (RIPK5): 0% | %Inh (ROCK1): 3% | %Inh (ROCK2): 0% | %Inh (ROS1): 0% | %Inh [1]: 24% | %Inh [2]: 0% | %Inh [3]: 0% | %Inh [4]: 0% | %Inh [5]: 0% | %Inh [6]: 9% | %Inh [7]: 8% | %Inh [8]: 25% | %Inh [9]: 0% | %Inh [10]: 0%
